Counter-ions that a name gives are not always drawn. ± gives the standard deviation of the averaged measurements.

Holding throughout (assay): growth (OD600 after 10 h); higher = more growth (less inhibition)
The test system of assay [1] is E. coli TESEC Alr+ wild-type control. Particulars: compound 0.1 mM; raw OD600 reference: median of DMSO wells 0.241, cell-free background 0.041. As for the experimental part:
(§1)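 TESEC Mtb Alr E. coli, or the Alr+ wild-type control, in 384-well plates with Prestwick library compounds at 0.1 mM and 1% DMSO, across arabinose induction levels of 1E3 to 1E7 nM. Growth is read as OD600 after 10 h at 37 °C in triplicate biological replicates.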

The test system of assay [2] is E. coli TESEC Mtb Asd. Particulars: compound 0.1 mM. As for the experimental part: (§2)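 TESEC E. coli strains in which the native enzyme is deleted and replaced by arabinose-inducible Mtb Asd, DapB, CysH or TrpD, each grown in its selective medium. Strains were screened against the Prestwick library at 0.1 mM and 1% DMSO in 384-well format at low and high arabinose induction. Growth is read as OD600 after 10 h in triplicate.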

The test system of assay [3] is E. coli TESEC Mtb DapB. Particulars: compound 0.1 mM. As for the experimental part:
as §2

For assay [4], the system named is E. coli TESEC Mtb Alr. The following applies: compound 0.1 mM. As for the experimental part: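 TESEC Mtb Alr E. coli (ΔaraC ΔtolC ΔentC Δalr ΔdadX, arabinose-inducible Mtb Alr) or the Alr+ wild-type control strain, grown in defined M9-fructose medium without D-alanine in 96-well plates with Prestwick library compounds at 0.1 mM and 1% DMSO. Low Alr induction is 0.1 µM arabinose and high induction is 10 mM arabinose.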

Assay [5] concerns E. coli TESEC Mtb Alr. Particulars: compound 0.1 mM. As for the experimental part:
as §1
This is another data set of the same source.

Where [6] appears, read: arabinose induction (level): High, raw OD600 reference: median of DMSO wells 0.331, cell-free background 0.041.
[7] abbreviates: arabinose induction (level): Low, raw OD600 reference: median of DMSO wells 0.417, cell-free background 0.041.
[8] abbreviates: arabinose induction (level): High, raw OD600 reference: median of DMSO wells […], cell-free background 0.041.
The mark [9] stands for this setting: arabinose induction (level): Low, raw OD600 reference: median of DMSO wells 0.227, cell-free background 0.041.
The mark [10] stands for this setting: arabinose 100 nM, raw OD600 reference: median of DMSO wells 0.413, cell-free background 0.052.
[11] abbreviates: arabinose 10000000 nM, raw OD600 reference: median of DMSO wells […], cell-free background 0.052.
The mark [12] stands for this setting: arabinose 1000 nM, raw OD600 reference: median of DMSO wells 0.294, cell-free background 0.041.
The mark [13] stands for this setting: arabinose 10000 nM, raw OD600 reference: median of DMSO wells 0.264, cell-free background 0.041.
Where [14] appears, read: arabinose 100000 nM, raw OD600 reference: median of DMSO wells 0.201, cell-free background 0.041.
Where [15] appears, read: arabinose 1000000 nM, raw OD600 reference: median of DMSO wells 0.193, cell-free background 0.041.
Setting [16] is: arabinose 10000000 nM, raw OD600 reference: median of DMSO wells 0.146, cell-free background 0.041.

In the case of `CCC1=C[C@H]2CN3CCc4c([nH]c5ccccc45)[C@](C(=O)OC)(C2)[C@H]13` [Catharanthine], the growth in assay [1] turned out to be 0.203 ± 0.0049; in assay [2] (setting [6]), 0.2 ± 0.032; in assay [2] (setting [7]) it was 0.437 ± 0.016; in assay [3] (setting [8]), 0.167 ± 0.0065; in assay [3] (setting [9]), 0.1738 ± 0.0015; in assay [4] (setting [10]), 0.4199 ± 0.0038. In assay [4] (setting [11]), the growth came to 0.3 ± 0.017.

Take `C[C@]12CC[C@H](O)C[C@@H]1CC[C@@H]1[C@@H]2CC[C@]2(C)C(=O)CC[C@@H]12` [Epiandrosterone]: the growth in assay [1] amounted to 0.126 ± 0.0063; in assay [2] (setting [6]) it was 0.0929 ± 0.015; in assay [2] (setting [7]), 0.168 ± 0.018; in assay [3] (setting [8]), 0.152 ± 0.021; in assay [3] (setting [9]) it was 0.136 ± 0.006; in assay [4] (setting [10]), 0.353 ± 0.043. Further, the growth in assay [4] (setting [11]) turned out to be 0.109 ± 0.0099.

For `CN(C)[C@@H]1C(=O)C(C(N)=O)=C(O)[C@@]2(O)C(=O)C3=C(O)c4c(O)cccc4[C@@](C)(O)[C@H]3C[C@@H]12` [Tetracycline hydrochloride], the growth in assay [1] worked out at 0.0422 ± 0.00046; in assay [5] (setting [12]) it was 0.0426 ± 0.0035; in assay [5] (setting [13]), 0.04053 ± 0.00032; in assay [5] (setting [14]) it was 0.0418 ± 0.0011; in assay [5] (setting [15]) it was 0.04083 ± 0.00025; in assay [5] (setting [16]) it was 0.0422 ± 0.00068. For the same compound, the growth was 0.0539 ± 0.0012 in assay [2] (setting [6]), 0.0592 ± 0.0072 in assay [2] (setting [7]), 0.0567 ± 0.0019 in assay [4] (setting [10]) and 0.0604 ± 0.0025 in assay [4] (setting [11]).

On to `C[C@@]12N[C@@H](Cc3ccccc31)c1ccccc12` [(-)-MK 801 hydrogen maleate], for which the growth in assay [1] is 0.226 ± 0.014; in assay [5] (setting [12]), 0.29 ± 0.013; in assay [5] (setting [13]), 0.247 ± 0.0096; in assay [5] (setting [14]), 0.138 ± 0.0052; in assay [5] (setting [15]), 0.113 ± 0.0073; in assay [5] (setting [16]), 0.132 ± 0.0029. The growth turned out to be 0.244 ± 0.014 in assay [2] (setting [6]), 0.514 ± 0.039 in assay [2] (setting [7]), 0.412 ± 0.017 in assay [4] (setting [10]) and 0.2863 ± 0.0016 in assay [4] (setting [11]).

For `O=[N+]([O-])O[C@@H]1CO[C@H]2[C@@H]1OC[C@@H]2O` [Isosorbide mononitrate], the growth amounted to 0.24 ± 0.0084 in assay [1]; 0.255 ± 0.084 in assay [2] (setting [6]); 0.345 ± 0.017 in assay [2] (setting [7]); 0.176 ± 0.0055 in assay [3] (setting [8]); 0.216 ± 0.03 in assay [3] (setting [9]); 0.4231 ± 0.0041 in assay [4] (setting [10]). This compound displayed a growth in assay [4] (setting [11]) of 0.324 ± 0.012.

With `C[N+]1(C)[C@@H]2CC[C@H]1C[C@@H](OC(=O)C(CO)c1ccccc1)C2` (stereo not given in full) [Methylatropine nitrate], the growth amounted to 0.232 ± 0.013 in assay [1]; 0.286 ± 0.02 in assay [2] (setting [6]); 0.438 ± 0.022 in assay [2] (setting [7]); 0.199 ± 0.028 in assay [3] (setting [8]); 0.229 ± 0.0072 in assay [3] (setting [9]); 0.391 ± 0.011 in assay [4] (setting [10]). The compound further showed a growth in assay [4] (setting [11]) of 0.355 ± 0.012.

As to `c1ccc2nc(N3CCNCC3)ccc2c1` [Quipazine dimaleate salt], the growth in assay [1] amounted to 0.232 ± 0.008; in assay [2] (setting [6]), 0.223 ± 0.013; in assay [2] (setting [7]) it was 0.257 ± 0.015; in assay [4] (setting [10]), 0.402 ± 0.0069; in assay [4] (setting [11]) it was 0.371 ± 0.02.

On to `C[CH2][Hg][S]c1ccccc1C(=O)[O-].[Na+]` [Thimerosal], for which the growth in assay [1] worked out at 0.0433 ± 0.0046; in assay [2] (setting [6]), 0.0491 ± 0.0015; in assay [2] (setting [7]), 0.0488 ± 0.0015; in assay [4] (setting [10]) it was 0.355 ± 0.036; in assay [4] (setting [11]), 0.0589 ± 0.0027.

As to `C[N+]1([O-])[C@@H]2C[C@@H](OC(=O)[C@H](CO)c3ccccc3)C[C@H]1[C@@H]1O[C@@H]12` (stereo not given in full) [Scopolamin-N-oxide hydrobromide], the growth is 0.262 ± 0.013 in assay [1]; 0.334 ± 0.068 in assay [2] (setting [6]); 0.408 ± 0.035 in assay [2] (setting [7]); 0.221 ± 0.012 in assay [3] (setting [8]); 0.257 ± 0.025 in assay [3] (setting [9]); 0.411 ± 0.021 in assay [4] (setting [10]). For the same compound, in assay [4] (setting [11]), the growth stood at 0.347 ± 0.018.

For the compound `CC(C)[N+](C)(CCC(C(N)=O)(c1ccccc1)c1ccccc1)C(C)C` [Isopropamide iodide], the growth was 0.211 ± 0.003 in assay [1]; 0.285 ± 0.0086 in assay [5] (setting [12]); 0.248 ± 0.0032 in assay [5] (setting [13]); 0.199 ± 0.015 in assay [5] (setting [14]); 0.147 ± 0.0039 in assay [5] (setting [15]); 0.142 ± 0.0052 in assay [5] (setting [16]). The growth in assay [2] (setting [6]) turned out to be 0.268 ± 0.036; in assay [2] (setting [7]) it was 0.41 ± 0.036; in assay [4] (setting [10]) it was 0.399 ± 0.025; in assay [4] (setting [11]), 0.331 ± 0.013.
